Assay results: PubChem BioAssay
Results filed as inconclusive are left out. Active and inactive are the calls of the source.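 The calls were made as follows, unless noted: active = normalized viability below 100% at a tested concentration; inactive = the rest.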

What was measured:
[1] = viability loss in pontine glioma line – cell-based, SU-DIPG-XVII, MIPE5.0, CellTiter-Glo, qHTS, dose response (AID 1347060; cut-off not given, nearly all actives have AC50 up to about 26 µM;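 as to AC50: cells exposed to compound for 48 hours before viability readout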); conditions: CellTiter-Glo ATP luminescence
[2] = viability loss in pontine glioma line – cell-based, JHH-DIPG-1, MIPE4.0, CellTiter-Glo, qHTS, dose response (AID 1347062; cut-off not given, nearly all actives have AC50 up to about 27 µM;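 as to AC50: cells exposed to compound for two days before readout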); conditions: JHH-DIPG-1 viability, CellTiter-Glo ATP luminescence
[3] = viability loss in pontine glioma line – cell-based, SU-DIPG-IV, MIPE4.0, CellTiter-Glo, qHTS, dose response (AID 1347063; cut-off not given, nearly all actives have AC50 up to about 30 µM;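 also: compound exposure lasted 48 hours before the viability readout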); conditions: CellTiter-Glo ATP luminescence
[4] = viability loss in pontine glioma line – cell-based, SU-DIPG-XXV, MIPE5.0, CellTiter-Glo, qHTS, dose response (AID 1347065; cut-off not given, nearly all actives have AC50 up to about 26 µM;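 also: cells exposed to compound for 48 hours before ATP readout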); conditions: CellTiter-Glo ATP luminescence
[5] = growth inhibition of DIPG cells – cell-based, MIPE4.0 library, CellTiter-Glo luminescence, qHTS (AID 1347066; cut-off not given, nearly all actives have AC50 up to about 30 µM;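 also: cells exposed to compound for 48 hours before readout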); conditions: SU-DIPG-VI viability, CellTiter-Glo ATP luminescence
[6] = JHH-DIPG-1 glioma cell viability, MIPE5.0 library, CellTiter-Glo luminescence, qHTS (AID 1347067; cut-off not given, nearly all actives have AC50 up to about 26 µM;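 also: cells exposed to compound for 48 hours before readout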); conditions: JHH-DIPG-1 glioma viability, CellTiter-Glo ATP luminescence
[7] = growth inhibition of DIPG cells – cell-based, MIPE5.0 library, qHTS (AID 1347068; cut-off not given, nearly all actives have IC50 up to about 30 µM;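 also: cells exposed to compound for 48 hours before viability readout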); conditions: SU-DIPG-XXV viability
[8] = compounds altering HSF1 focus formation in cells – imaging, Selleck Cancer Library (AID 1347162; in the data active = plate-normalised HSF1 focus index below about 0.46); conditions: human cells, HSF1 nuclear foci imaging, at 10 µM; SSMD: measured here: HSF1 foci SSMD mean; cell count: measured here: cell number; plate-normalised HSF1 focus index: stronger effect = lower value
[9] = drug combination growth inhibition, ovarian cancer – cell-based, oncology-focused library, rucaparib conditional, profiling panel (AID 1508598); conditions: patient-derived ovarian cancer cells, CellTiter-Glo viability, 144 h, stronger effect = lower value
[10] = viability loss in pontine glioma line – cell-based, SU-DIPG-XIII, MIPE5.0, CellTiter-Glo, qHTS, dose response (AID 1347064; cut-off not given, nearly all actives have AC50 up to about 23 µM;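 also: cells exposed to compound for 48 hours before the viability read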); conditions: CellTiter-Glo ATP luminescence
[11] = viability loss with induced miR-34 in A549 – imaging, A549 dox-inducible miR-34, nuclei and caspase counts, primary screen (AID 1347080;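 active = compounds whose cell count with miR-34 switched on is under 0.7 times the count with it off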); conditions: A549 miR-34 inducible, Hoechst nuclei count, 48 h
[12] = MELAS cybrid and Rieske KO viability enhancers – cell-based, MELAS cybrids, Rieske KO mouse fibroblasts, CellTiter-Glo, primary screen (AID 1508586;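 active = mean z-score across replicates of 1.96 or higher in either the MELAS or the Rieske mutant cell line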;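 also: z relative to plate mean and SD of compound and empty wells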); conditions: low glucose
[13] = stronger effect = lower value, cell number ratio, induced over uninduced
[14] = measured here: relative caspase fold change +Dox/-Dox
[15] = measured here: total cells with miR-34 induction, stronger effect = lower value
[16] = measured here: total cells without miR-34 induction

CCN(CC)CCCCNc1nc2cc(Cl)c(Cl)cc2nc1-c1ccc(-c2cccs2)s1
active: AC50 [1] 6.61 µM | AC50 [2] 7.43 µM | AC50 [3] 7.43 µM | AC50 [4] 5.25 µM | AC50 [5] 14.8 µM | AC50 [6] 9.34 µM

CC(C)C[C@H](NC(=O)CNC(=O)c1cc(Cl)ccc1Cl)B1OC(=O)CC(CC(=O)O)(C(=O)O)O1 (some centres undefined)
7560: cell count [8]
2.92: SSMD [8]
active: AC50 [1] 0.209 µM | AC50 [2] 0.132 µM | AC50 [3] 0.0662 µM | AC50 [4] 0.0833 µM | AC50 [6] 0.235 µM | IC50 [7] 0.132 µM | viability ([9]; at 0.0195 µM, OCI-P5x cells, with rucaparib 20 µM, 100% = cells with rucaparib alone) 97.5% | viability ([9]; at 0.313 µM, OCI-C5x cells, with rucaparib 10 µM, 100% = cells with rucaparib alone) 25% | viability ([9]; at 0.313 µM, OCI-C5x cells, without rucaparib) 16.8% | viability ([9]; at 0.313 µM, OCI-P5x cells, with rucaparib 20 µM, 100% = cells with rucaparib alone) 12.3% | viability ([9]; at 0.313 µM, OCI-P5x cells, without rucaparib) 3.86% | viability ([9]; at 1.25 µM, OCI-C5x cells, with rucaparib 10 µM, 100% = cells with rucaparib alone) 6.01% | viability ([9]; at 1.25 µM, OCI-C5x cells, without rucaparib) 5.13% | viability ([9]; at 1.25 µM, OCI-P5x cells, with rucaparib 20 µM, 100% = cells with rucaparib alone) 2.61% | viability ([9]; at 1.25 µM, OCI-P5x cells, without rucaparib) 1.15% | viability ([9]; at 5 µM, OCI-C5x cells, with rucaparib 10 µM, 100% = cells with rucaparib alone) 1.84% | viability ([9]; at 5 µM, OCI-C5x cells, without rucaparib) 1.81% | viability ([9]; at 5 µM, OCI-P5x cells, with rucaparib 20 µM, 100% = cells with rucaparib alone) 1.46% | viability ([9]; at 5 µM, OCI-P5x cells, without rucaparib) 0.836%
inactive: plate-normalised HSF1 focus index [8] 1.18 | viability ([9]; at 0.000305 µM, OCI-C5x cells, with rucaparib 10 µM, 100% = cells with rucaparib alone) 104% | viability ([9]; at 0.000305 µM, OCI-C5x cells, without rucaparib) 124% | viability ([9]; at 0.000305 µM, OCI-P5x cells, with rucaparib 20 µM, 100% = cells with rucaparib alone) 111% | viability ([9]; at 0.000305 µM, OCI-P5x cells, without rucaparib) 113% | viability ([9]; at 0.00122 µM, OCI-C5x cells, with rucaparib 10 µM, 100% = cells with rucaparib alone) 107% | viability ([9]; at 0.00122 µM, OCI-C5x cells, without rucaparib) 123% | viability ([9]; at 0.00122 µM, OCI-P5x cells, with rucaparib 20 µM, 100% = cells with rucaparib alone) 111% | viability ([9]; at 0.00122 µM, OCI-P5x cells, without rucaparib) 110% | viability ([9]; at 0.00488 µM, OCI-C5x cells, with rucaparib 10 µM, 100% = cells with rucaparib alone) 100% | viability ([9]; at 0.00488 µM, OCI-C5x cells, without rucaparib) 122% | viability ([9]; at 0.00488 µM, OCI-P5x cells, with rucaparib 20 µM, 100% = cells with rucaparib alone) 112% | viability ([9]; at 0.00488 µM, OCI-P5x cells, without rucaparib) 110% | viability ([9]; at 0.0195 µM, OCI-C5x cells, with rucaparib 10 µM, 100% = cells with rucaparib alone) 107% | viability ([9]; at 0.0195 µM, OCI-C5x cells, without rucaparib) 119% | viability ([9]; at 0.0195 µM, OCI-P5x cells, without rucaparib) 104% | viability ([9]; at 0.0781 µM, OCI-C5x cells, with rucaparib 10 µM, 100% = cells with rucaparib alone) 101% | viability ([9]; at 0.0781 µM, OCI-C5x cells, without rucaparib) 118% | viability ([9]; at 0.0781 µM, OCI-P5x cells, with rucaparib 20 µM, 100% = cells with rucaparib alone) 103% | viability ([9]; at 0.0781 µM, OCI-P5x cells, without rucaparib) 100%

O=C(c1ccc(/C=C/c2n[nH]c3ccccc23)cc1)N1CCNCC1
active: AC50 [1] 5.9 µM | AC50 [2] 23.5 µM | AC50 [10] 8.33 µM | AC50 [4] 4.68 µM

CCOC(=O)[C@H]1O[C@@H]1C(=O)N[C@@H](CC(C)C)C(=O)NCCC(C)C
0.856: fold change [11, 14]
4650: cell count [11, 15]
4800: cell count [11, 16]
inactive: outcome [1] | outcome [2] | outcome [3] | outcome [4] | outcome [6] | fold change [11, 13] 0.97

CCOC(CN1C(=O)[C@](CC(=O)Nc2ccc(C)cc2)(NC(=O)Nc2ccc(C)cc2)c2ccccc21)OCC
active: AC50 [1] 23.5 µM | AC50 [3] 14.8 µM | AC50 [4] 18.6 µM | AC50 [6] 20.9 µM | IC50 [7] 23.5 µM
inactive: outcome [2]

O=C1NCCc2[nH]c(-c3ccncc3)cc21
2160: cell count [11, 16]
-3.11: z-score ([12]; Rieske KO mouse fibroblast survival, CellTiter-Glo 72 h)
inactive: outcome [5] | fold change [11, 13] 1.04 | z-score ([12]; MELAS cybrid survival, CellTiter-Glo 48 h, stronger effect = higher value) 0.826
2250: cell count [11, 15]
active: AC50 [1] 3.72 µM | AC50 [2] 3.32 µM | AC50 [3] 2.64 µM | AC50 [4] 2.09 µM | AC50 [6] 3.32 µM | IC50 [7] 5.25 µM
0.743: fold change [11, 14]
